Results filed as inconclusive are left out. A number with no mark means an inactive call. Calls of active or inactive are those of the source. Calls come from the whole dose curve; as a rule, active = well fitted curve in the direction sought with a large enough effect; inconclusive = small, poorly fitted or top-dose-only effect, or another doubt; inactive = no such curve, though single readings can be large; an effect the other way counts as inactive or inconclusive.
Assay: qHTS of pediatric cancer cell lines to identify multiple opportunities for drug repurposing: Primary screen for MG 63 (6-TG R) cells (AID 1347105); note: nearly all actives have a fitted effect of over 50% in size; note: potency is the fitted concentration of half-maximal effect
Settings: MG 63 (6-TG R) viability, CellTiter-Glo, 48 h; series mostly up to 46 µM; activity change, negative = cytotoxic: at the top concentration
In short: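 Primary screen of approved and investigational compounds on cells in growth media at 37 degrees C, 5% CO2. MIPE set at 11-point and NPC set at 8-point dilutions; viability scored by ATP-based luminescence at 48 hours.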
% is set by controls: 0 for no effect and ±100 for the full control effect.

Row | Structure (SMILES) | activity change, negative = cytotoxic | Potency
1 | O=C1CC2(CCCC2)CC(=O)N1 | -7.08% | 
2 | CCN1CCCC1CN (stereo not drawn) | -25.6% | 
3 | CC(C)=CCC/C(C)=C/CC/C(C)=C/CCC(=O)OC/C=C(\C)CCC=C(C)C | -21.1% | 
4 | CC(=O)OCC[N+](C)(C)C | -1.91% | 
5 | O=C(CCCl)NCCc1ccccc1 | -5.36% | 
6 | CO[C@@]1(NC(=O)CSC[C@@H](N)C(=O)O)C(=O)N2C(C(=O)O)=C(CSc3nnnn3C)CS[C@@H]21 | -7.2% | 
7 | O=C(O)c1ccccc1Nc1cc(Cl)ccc1C(=O)O | -8.75% [at 16.1 µM] | 
8 | CC(=O)O[C@@H]1CC2C3CCc4cc(OC(=O)c5ccccc5)ccc4C3CCC2(C)[C@H]1OC(C)=O (stereo partly drawn) | -5.37% | 
9 | CC(NN)c1ccccc1 (stereo not drawn) | -16.5% [at 16.1 µM] | 
10 | Oc1ccccc1 | -16.5% | 
11 | O=C(Nc1ccc(Cl)cc1)Nc1ccc(Cl)c(C(F)(F)F)c1 |  | 21.1 µM (active)
12 | O=C(O)Cc1ccc(OCCNC[C@H](O)c2ccccc2)cc1 | -21.5% | 
13 | C[C@@H]1C[C@H]2[C@@H]3CCC4=CC(=O)C=C[C@]4(C)[C@@]3(F)[C@@H](O)C[C@]2(C)[C@@]1(O)C(=O)COC(=O)c1ccncc1 | 11.9% | 
14 | Nc1ncnc2c1ncn2Cc1c(F)cccc1Cl | 2.22% | 
15 | NC(=O)COCCN1CCN(C(c2ccccc2)c2ccc(Cl)cc2)CC1 (stereo not drawn) | -11.2% | 
16 | COc1ccccc1N1CCN(CC(O)COc2cc(OC)c(OC)c(OC)c2)CC1 (stereo not drawn) | -12.5% | 
17 | O=C(Nc1ccc(S(=O)(=O)N2CCOCC2)cc1)c1cc(Cl)ccc1NS(=O)(=O)c1ccc(Cl)s1 | -8.92% | 
18 | C[C@@H]1CCC[C@H](C)N1CCCC(O)(c1ccccc1)c1ccccn1 (stereo partly drawn) | -17.2% | 

Row | Structure (SMILES) | activity change, negative = cytotoxic | Potency
19 | Cc1cc(O)c2c(O)c3c(O)cccc3cc2c1 | 15% | 
20 | CCOC(=O)CN1CCCC1=O | -6.82% | 
21 | Nc1nc2ccccc2n1Cc1ccc(F)cc1 | -14.8% | 
22 | NS(=O)(=O)c1cc(C(=O)NN2C[C@H]3[C@H]4CCC(C4)[C@H]3C2)ccc1Cl | -2.74% | 
23 | CC(C)(C)c1ccc(C(=O)CCCCl)cc1 | 11.7% | 
24 | OCc1cccnc1 | -15.7% | 
25 | O=C(O)CCCC[P+](c1ccccc1)(c1ccccc1)c1ccccc1 | -16.5% | 
26 | CN(C)CCN1CCN(c2cccc(Cl)c2)C1=O | -5.98% | 
27 | CC(=O)O[C@H]1CC[C@@]2(C)C(=CC[C@@H]3[C@@H]2CC[C@]2(C)C(C(C)=O)=CC[C@@H]32)C1 | -15.2% | 
28 | Cn1c(=O)c2c(ncn2CC(=O)O)n(C)c1=O | 2.04% | 
29 | O=C1CC(c2ccc(Cl)cc2)CC(=O)N1 | -11% | 
30 | COC(=O)c1cc(S(N)(=O)=O)ccc1OC | -18.9% | 
31 | CCCCCC1Nc2cc(C(F)(F)F)c(S(N)(=O)=O)cc2S(=O)(=O)N1 (stereo not drawn) | -11.2% | 
32 | CC1CN(c2cc3c(cc2F)c(=O)c(C(=O)O)cn3-c2ccc(F)cc2F)CCN1 (stereo not drawn) | 29.5% [at 4.84 µM] | 
33 | CCOC(=O)C(=O)CCc1ccccc1 | -4.79% | 
34 | COC(=O)c1cc(Cl)ccc1OC | -10.5% | 
35 | CCCCCCCCCCCCCC[N+](C)(C)C |  | 26.6 µM (active)

Assay: qHTS of pediatric cancer cell lines to identify multiple opportunities for drug repurposing: Primary screen for control Hh wild type fibroblast cells (AID 1347106);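 note: a drop in luminescence marks cytotoxicity and a rise apparent proliferation; nearly all actives have a fitted effect of over 55% in size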
Settings: Hh wild-type fibroblast viability, CellTiter-Glo luminescence, 48 h; series mostly up to 46 µM; activity change, negative = cytotoxic: at the top concentration
In short: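 Viability after 48 h compound treatment at 37C, 500-1,000 cells/well, read as ATP luminescence with CellTiter-Glo. Primary screens used 11-point (MIPE, 0.78 nM-46 µM) or 8-point (NPC, 0.59 nM-46 µM) final concentrations; follow-up screens used 11-point dilutions.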

Row | Structure (SMILES) | activity change, negative = cytotoxic
36 | O=C1CC2(CCCC2)CC(=O)N1 | 8.94%
37 | CCN1CCCC1CN (stereo not drawn) | -8.91%
38 | CC(C)=CCC/C(C)=C/CC/C(C)=C/CCC(=O)OC/C=C(\C)CCC=C(C)C | 18.1%
39 | CC(=O)OCC[N+](C)(C)C | 13.6%
40 | O=C(CCCl)NCCc1ccccc1 | 1.02%
41 | CO[C@@]1(NC(=O)CSC[C@@H](N)C(=O)O)C(=O)N2C(C(=O)O)=C(CSc3nnnn3C)CS[C@@H]21 | -1%
42 | O=C(O)c1ccccc1Nc1cc(Cl)ccc1C(=O)O | -24.8% [at 16.1 µM]
43 | CC(=O)O[C@@H]1CC2C3CCc4cc(OC(=O)c5ccccc5)ccc4C3CCC2(C)[C@H]1OC(C)=O (stereo partly drawn) | 5.63%
44 | CC(NN)c1ccccc1 (stereo not drawn) | 5.92% [at 16.1 µM]
45 | Oc1ccccc1 | 5.95%
46 | O=C(O)Cc1ccc(OCCNC[C@H](O)c2ccccc2)cc1 | 8.13%
47 | C[C@@H]1C[C@H]2[C@@H]3CCC4=CC(=O)C=C[C@]4(C)[C@@]3(F)[C@@H](O)C[C@]2(C)[C@@]1(O)C(=O)COC(=O)c1ccncc1 | -19.5%
48 | Nc1ncnc2c1ncn2Cc1c(F)cccc1Cl | 5.18%
49 | NC(=O)COCCN1CCN(C(c2ccccc2)c2ccc(Cl)cc2)CC1 (stereo not drawn) | 2.85%
50 | COc1ccccc1N1CCN(CC(O)COc2cc(OC)c(OC)c(OC)c2)CC1 (stereo not drawn) | 2.32%
51 | O=C(Nc1ccc(S(=O)(=O)N2CCOCC2)cc1)c1cc(Cl)ccc1NS(=O)(=O)c1ccc(Cl)s1 | 11.1%
52 | C[C@@H]1CCC[C@H](C)N1CCCC(O)(c1ccccc1)c1ccccn1 (stereo partly drawn) | -11.7%

Row | Structure (SMILES) | activity change, negative = cytotoxic
53 | Cc1cc(O)c2c(O)c3c(O)cccc3cc2c1 | 12.1%
54 | CCOC(=O)CN1CCCC1=O | -2.23%
55 | Nc1nc2ccccc2n1Cc1ccc(F)cc1 | 8.95%
56 | NS(=O)(=O)c1cc(C(=O)NN2C[C@H]3[C@H]4CCC(C4)[C@H]3C2)ccc1Cl | 10.2%
57 | CC(C)(C)c1ccc(C(=O)CCCCl)cc1 | 10%
58 | OCc1cccnc1 | 5.54%
59 | O=C(O)CCCC[P+](c1ccccc1)(c1ccccc1)c1ccccc1 | 3.15%
60 | CN(C)CCN1CCN(c2cccc(Cl)c2)C1=O | 11.3%
61 | CC(=O)O[C@H]1CC[C@@]2(C)C(=CC[C@@H]3[C@@H]2CC[C@]2(C)C(C(C)=O)=CC[C@@H]32)C1 | -5.5%
62 | Cn1c(=O)c2c(ncn2CC(=O)O)n(C)c1=O | 11.2%
63 | O=C1CC(c2ccc(Cl)cc2)CC(=O)N1 | 0.0212%
64 | COC(=O)c1cc(S(N)(=O)=O)ccc1OC | 4.16%
65 | CCCCCC1Nc2cc(C(F)(F)F)c(S(N)(=O)=O)cc2S(=O)(=O)N1 (stereo not drawn) | 2.55%
66 | CC1CN(c2cc3c(cc2F)c(=O)c(C(=O)O)cn3-c2ccc(F)cc2F)CCN1 (stereo not drawn) | -8.43% [at 4.84 µM]
67 | CCOC(=O)C(=O)CCc1ccccc1 | 8.09%
68 | COC(=O)c1cc(Cl)ccc1OC | 6.96%
